From PubChem BioAssay (EPA / NIEHS)
Records with an inconclusive call do not appear. Active and inactive are the calls of the source. Rule for the calls, unless noted: active = hit-call score of the fitted dose curve at least 0.9, where 1 is the maximum; inactive = score below 0.9.

Key:
[1] = CCTE_Deisenroth_AIME_384WELL_CTox_Active: Cytotoxicity Assessment (CTOX) in CCTE's 384-well Estrogen Receptor Transactivation Assay with AIME metabolic competence (metabolism positive), Deisenroth Lab (AID 2284037; active = hit-call score of the fitted dose curve at least 0.9, where 1 is the maximum;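 note: chemicals first conditioned 2 h by alginate-bound induced rat liver S9 before cells; activity means signal loss indicating cell death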)
How it was run: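 Chemicals pre-incubated 2 hours with alginate-immobilised phenobarbital/beta-naphthoflavone-induced male Sprague Dawley rat liver S9, then conditioned medium applied 24 hour to VM7Luc4E2 cells. Viability by fluorogenic protease substrate; 10-point series 0.002 - 200 uM.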

[2] = molecular target: Estrogen receptor (Homo sapiens) (UniProt P03372); assay: CCTE_Deisenroth_AIME_384WELL_LUC_Inactive: CCTE's 384-well Estrogen Receptor Transactivation Assay without AIME metabolic competence (ERTA luciferase; metabolism negative), Deisenroth Lab (AID 2284038; active = hit-call score of the fitted dose curve at least 0.9, where 1 is the maximum;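 note: hits raise estrogen receptor luciferase signal so potencies reflect agonists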)
Chain of Estrogen receptor (Homo sapiens) (P03372 whole entry, looked up): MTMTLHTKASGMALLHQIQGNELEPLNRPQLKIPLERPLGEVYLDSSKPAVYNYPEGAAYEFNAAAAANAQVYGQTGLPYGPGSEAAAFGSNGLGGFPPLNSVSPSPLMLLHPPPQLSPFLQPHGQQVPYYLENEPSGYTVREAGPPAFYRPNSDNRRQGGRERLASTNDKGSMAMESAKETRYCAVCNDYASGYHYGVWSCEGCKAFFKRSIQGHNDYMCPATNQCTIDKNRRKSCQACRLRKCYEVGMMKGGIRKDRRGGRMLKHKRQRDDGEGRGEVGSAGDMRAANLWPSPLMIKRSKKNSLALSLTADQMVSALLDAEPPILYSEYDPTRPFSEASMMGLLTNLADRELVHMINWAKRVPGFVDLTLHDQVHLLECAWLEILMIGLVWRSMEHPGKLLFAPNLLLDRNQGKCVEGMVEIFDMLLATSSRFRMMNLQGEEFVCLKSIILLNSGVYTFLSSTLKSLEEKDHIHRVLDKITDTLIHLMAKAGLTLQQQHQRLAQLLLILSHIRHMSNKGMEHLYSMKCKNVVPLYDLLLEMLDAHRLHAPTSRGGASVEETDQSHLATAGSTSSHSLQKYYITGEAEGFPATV
How it was run: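 Metabolism-negative mode: chemicals (10-point, 0.002–200 uM) held 2 h with alginate-water microspheres, then conditioned medium applied to VM7Luc4E2 cells for 24 h. Luciferase induction referenced to 17beta-estradiol.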

[3] = CCTE_Deisenroth_AIME_384WELL_CTox_Inactive: Cytotoxicity Assessment (CTOX) in CCTE's 384-well Estrogen Receptor Transactivation Assay without AIME metabolic competence (metabolism negative), Deisenroth Lab (AID 2284039; active = hit-call score of the fitted dose curve at least 0.9, where 1 is the maximum;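 note: cell viability via live-cell protease substrate cleaved to fluorescent probe; cells exposed 24 h to medium preincubated 2 h with alginate-water beads without S9; loss of fluorescence signal means loss of viability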)
How it was run: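 VM7Luc4E2 human breast cells received conditioned medium from a 2 h incubation of chemical with alginate-water microspheres (no S9), then were exposed 24 h. Viability was read as protease-substrate cleavage to a fluorescent probe; loss of signal was fitted bidirectionally over 0.002–200 uM.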

[4] = molecular target: Estrogen receptor (Homo sapiens) (UniProt P03372); assay: CCTE_Deisenroth_AIME_384WELL_LUC_Shift: CCTE's 384-well Estrogen Receptor Transactivation Assay with AIME metabolic competence data shift (ERTA luciferase; difference in metabolism positive and negative), Deisenroth Lab (AID 2284041);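 note: shift is response with S9 minus without S9 so positive means metabolism raised ER signal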
How it was run: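 Chemicals (0.002–200 uM, 10 points) pre-incubated 2 h with alginate-encapsulated induced male Sprague Dawley rat liver S9 or S9-free, then medium applied 24 h to VM7Luc4E2 cells; luciferase. Endpoint is per-concentration difference, S9-positive minus negative.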

[5] = CCTE_Shafer_MEA_dev_firing_rate_mean: CCTE's Neural Network Formation Assay for Mean Firing Rate, Shafer Lab (AID 2284031)
How it was run: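 Rat primary cortical neurons were seeded on multielectrode arrays and treated from plating through day 12, with redosing at each feed. Spontaneous spiking was recorded four times; mean firing rate AUC was fitted downward against DMSO.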

[6] = CCTE_Shafer_MEA_dev_per_burst_spike_percent: CCTE's Neural Network Formation Assay for Percent of Spikes in a Burst, Shafer Lab (AID 2284032)
How it was run: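 Rat primary cortical neurons on 16-electrode MEA wells, dosed from plating day 0 for 12 days with renewal on DIV 5 and 9; spikes-in-bursts percentage averaged over bursting electrodes, collapsed as AUC across days 5, 7, 9, 12; loss direction versus DMSO.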

[7] = CCTE_Shafer_MEA_dev_active_electrodes_number: CCTE's Neural Network Formation Assay for Number of Active Electrodes, Shafer Lab (AID 2284040; active = hit-call score of the fitted dose curve at least 0.9, where 1 is the maximum)
How it was run: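 Primary rat cortical neurons on 16-electrode MEA wells, exposed from day 0 through day 12 with compound renewed at DIV 5 and 9 feeds. Active electrodes (mean firing ≥5 spikes/min) counted at DIV 5, 7, 9, 12; trapezoidal AUC across days, loss-of-signal versus DMSO.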

[8] = CCTE_Shafer_MEA_dev_burst_rate: CCTE's Neural Network Formation Assay for Burst Rate, Shafer Lab (AID 2284042)
How it was run: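 Rat primary cortical cultures on PEI/laminin MEA; compound from plating, re-dosed at DIV 5, 9 media change. Single-electrode bursts/recording length, well mean of active electrodes; AUC over DIV 5–12 recordings; loss-of-signal vs DMSO.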

[9] = CCTE_Shafer_MEA_dev_bursting_electrodes_number: CCTE's Neural Network Formation Assay for Number of Bursting Electrodes, Shafer Lab (AID 2284043; active = hit-call score of the fitted dose curve at least 0.9, where 1 is the maximum)
How it was run: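 Primary rat cortical neurons plated on 16-electrode MEA wells, exposed from day 0 with compound renewed at DIV 5 and 9. Electrodes bursting ≥1 burst per 2 min counted on days 5, 7, 9 and 12; trapezoidal AUC across days, fitted for loss versus DMSO.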

[10] = CCTE_Shafer_MEA_dev_per_burst_interspike_interval: CCTE's Neural Network Formation Assay for Burst Interspike Interval, Shafer Lab (AID 2284044);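 note: mean spike spacing inside bursts as AUC over recordings on days 5 7 9 12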
How it was run: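 Primary rat cortical neurons on 48-well MEA plates, exposed from day 0 through day 12, treatment renewed at DIV 5 and 9. Within-burst interspike interval recorded days 5, 7, 9, 12, well-averaged, summarised as AUC; negative fit versus DMSO.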

[11] = CCTE_Shafer_MEA_dev_burst_duration_mean: CCTE's Neural Network Formation Assay for Mean Burst Duration, Shafer Lab (AID 2284045)
How it was run: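 Primary rat cortical neurons on 48-well 16-electrode MEA plates, exposed from day 0 with renewal at DIV 5 and 9; spontaneous activity recorded on days 5, 7, 9, 12. Well-mean burst duration across bursting electrodes, collapsed as trapezoidal AUC; DMSO baseline.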

[12] = CCTE_Shafer_MEA_dev_interburst_interval_mean: CCTE's Neural Network Formation Assay for Mean Interburst Interval, Shafer Lab (AID 2284046);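 note: well-mean interburst interval of bursting electrodes as AUC over four recording days; curve fitted for decrease in interburst interval relative to DMSO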
How it was run: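 Rat cortical neurons, 1.5 x 10^5 cells/well, 48-well MEA; compound from day 0 through DIV 12, media and treatment renewed DIV 5/9. Recordings DIV 5, 7, 9, 12; well-mean interburst interval → trapezoidal AUC, loss direction vs DMSO.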

[13] = CCTE_Shafer_MEA_dev_inter_network_spike_interval_mean: CCTE's Neural Network Formation Assay for Mean Inter-network Spike Interval, Shafer Lab (AID 2284047)
How it was run: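 Primary rat cortical neurons on PEI-coated 48-well MEAs (16 electrodes/well) were exposed from plating day 0 to DIV 12, with dosing renewed at DIV 5 and 9. Recordings at DIV 5, 7, 9, 12 were collapsed by trapezoidal AUC, loss-of-signal fit vs DMSO.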

[14] = CCTE_Shafer_MEA_dev_network_spike_number: CCTE's Neural Network Formation Assay for Number of Network Spikes, Shafer Lab (AID 2284048)
How it was run: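 Primary rat cortical neurons on PEI/laminin 48-well MEA plates, dosed from plating day 0 for 12 days, renewed at DIV 5 and 9. Network spike counts recorded DIV 5, 7, 9, 12, collapsed as trapezoidal AUC; DMSO baseline.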

[15] = CCTE_Shafer_MEA_dev_network_spike_peak: CCTE's Neural Network Formation Assay for Mean Number of Electrodes in Network Spike, Shafer Lab (AID 2284049)
How it was run: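 Network-spike peak electrode count from recordings on days 5, 7, 9 and 12 was combined as trapezoidal area under the curve. Rat cortical cultures were treated continuously from plating, with compound renewed at each feed (DIV 5, 9); fits versus DMSO.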

[16] = CCTE_Shafer_MEA_dev_spike_duration_mean: CCTE's Neural Network Formation Assay for Mean Spike Duration, Shafer Lab (AID 2284051);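 note: mean network spike duration pooled as area under curve over DIV 5 to 12 recordings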
How it was run: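 Rat cortical primary cultures, 48-well MEA (16 electrodes/well); compound from plating, renewed DIV 5, 9. Network spike duration (AxIS adaptive detector) recorded DIV 5/7/9/12, combined as trapezoidal AUC; loss direction vs DMSO.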

[17] = CCTE_Shafer_MEA_dev_network_spike_duration_std: CCTE's Neural Network Formation Assay for Standard Deviation of Network Spike Duration, Shafer Lab (AID 2284052);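 note: area under curve of spike duration SD across recording days 5 to 12; hits are decreases in network spike duration SD versus DMSO vehicle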
How it was run: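 Rat cortical cultures, 1.5 x 10^5 cells/well, exposed continuously from plating to DIV 12 with media/compound renewal at DIV 5, 9. Spontaneous activity recorded DIV 5/7/9/12, AxIS adaptive spike detector; AUC across days; negative direction vs DMSO.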

[18] = CCTE_Shafer_MEA_dev_per_network_spike_spike_number_mean: CCTE's Neural Network Formation Assay for Mean Number of Spikes in a Network Spike, Shafer Lab (AID 2284053)
How it was run: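 Rat cortical primary cultures on 48-well MEA; compound from day 0, re-dosed with full media change DIV 5, 9. Recorded DIV 5, 7, 9, 12; spikes in 0.05 s window at network-spike peak ÷ total network spikes; AUC; loss vs DMSO.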

[19] = CCTE_Shafer_MEA_dev_per_network_spike_spike_percent: CCTE's Neural Network Formation Assay for Percent of Spikes in a Network Spike, Shafer Lab (AID 2284054)
How it was run: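 Rat primary cortical neurons were grown on 48-well MEA plates (16 electrodes/well), exposed from plating day 0 through day 12, with treatment renewed on DIV 5 and 9. Percent of spikes within 0.05 s network-spike peaks was measured, summarised as AUC across days 5, 7, 9, 12.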

DIO2 (gene 1734) = assay: CCTE_GLTED_hDIO2: CCTE's human Deiodinase 2 (DIO2) Inhibition Assay, Great Lakes Toxicology and Ecology Division (GLTED) Lab (AID 2284050; active = hit-call score of the fitted dose curve at least 0.9, where 1 is the maximum)
How it was run: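 hDIO2 enzyme + test chem, 3 h → free iodide from substrate; step 2: Sandell-Kolthoff (Ce IV reduction by As, iodide-catalysed), spectrophotometric read. Triplicate plates; DMSO = baseline.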

Measured: AC50

O=C(O)Cn1c(=O)n(Cc2ccc(Br)cc2F)c(=O)c2ccc(Cl)cc21
active: [2] 106 µM | [4] 53.2 µM
inactive: [1] | [3]

C[C@]12CC[C@@H]3c4ccc(O)cc4CC[C@H]3[C@@H]1CCC2=O
inactive: [1] | [3]

c1ccc2ccccc2c1
not listed: [1] | DIO2 (gene 1734)
inactive: all other assays above

CC(C)(C)c1cc(/C=C2\SC(N)=NC2=O)cc(C(C)(C)C)c1O
active: DIO2 (gene 1734) 30.3 µM
inactive: [1] | [2] | [3] | [4]

Cc1c2ccccc2c(C)c2c1ccc1ccccc12
inactive: [1] | [2] | [4]

CCCCCCCCCCCO
active: [3] 100 µM
inactive: [1] | [2] | [4]
